Experimental data published in the supplement of paper PMC9262897, “Low-cost anti-mycobacterial drug discovery using engineered E. coli” (Nature Communications, 2022).
Counter-ions that a name gives are not always drawn. ± gives the standard deviation of the averaged measurements.

Tested on: E. coli TESEC Mtb Alr
Assay: growth (OD600 after 10 h); higher = more growth (less inhibition)
Conditions: arabinose 10000 nM; compound 0.1 mM; raw OD600 reference: median of DMSO wells 0.264, cell-free background 0.041
Experimental: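 TESEC Mtb Alr E. coli, or the Alr+ wild-type control, in 384-well plates with Prestwick library compounds at 0.1 mM and 1% DMSO, across arabinose induction levels of 1E3 to 1E7 nM. Growth is read as OD600 after 10 h at 37 °C in triplicate biological replicates.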

Row | SMILES | growth
1 | CN(C)CCN(Cc1ccc(Cl)cc1)c1ccccn1 [Chloropyramine hydrochloride] | 0.265 ± 0.0041
2 | O=C1NCCN1CCN1CCC(c2cn(-c3ccc(F)cc3)c3ccc(Cl)cc23)CC1 [Sertindole] | 0.04073 ± 0.00025
3 | O=C1NCC2(CCN(CCc3ccccc3)CC2)O1 [Fenspiride hydrochloride] | 0.27 ± 0.0043
4 | CC(C)[C@H]1CC[C@H](C(=O)N[C@H](Cc2ccccc2)C(=O)O)CC1 [Nateglinide] | 0.246 ± 0.019
5 | CCOC(=O)[C@H](CCc1ccccc1)N[C@@H](C)C(=O)N1CCC[C@H]1C(=O)O [Enalapril maleate] | 0.25 ± 0.0032
6 | CC1(C)O[C@@H]2[C@@H](CO[C@@]3(COS(N)(=O)=O)OC(C)(C)O[C@@H]23)O1 [Topiramate] | 0.2714 ± 0.0027
7 | c1ccc2c(c1)CCCc1cc(NCCN3CCOCC3)nnc1-2 | 0.278 ± 0.0085
8 | CC[C@@H]1C(=O)OC[C@@H]1Cc1cncn1C [Pilocarpine nitrate] | 0.244 ± 0.011
9 | Cn1ccnc1S [Methimazole] | 0.275 ± 0.0076
10 | NC[C@H]1O[C@H](O[C@H]2[C@H](O)[C@@H](O[C@H]3O[C@H](CO)[C@@H](O)[C@H](N)[C@H]3O)[C@H](N)C[C@@H]2N)[C@H](N)C[C@@H]1O [Tobramycin] | 0.03917 ± 0.00021
11 | O=C1C(CC[S+]([O-])c2ccccc2)C(=O)N(c2ccccc2)N1c1ccccc1 (stereo not given) [Sulfinpyrazone] | 0.241 ± 0.006
12 | C=C1/C(=C\C=C2/CCC[C@]3(C)[C@@H]([C@H](C)CCCC(C)C)CC[C@@H]23)C[C@@H](O)C[C@@H]1O [Alfacalcidol] | 0.051 ± 0.0012
13 | C[C@H](O)C(=O)Nc1c(I)c(C(=O)NC(CO)CO)c(I)c(C(=O)NC(CO)CO)c1I [Iopamidol] | 0.287 ± 0.012
14 | CCCCNc1cc(C(=O)O)cc(S(N)(=O)=O)c1Oc1ccccc1 [Bumetanide] | 0.251 ± 0.0081
15 | CN(C)CCCOc1nn(Cc2ccccc2)c2ccccc12 [Benzydamine hydrochloride] | 0.25 ± 0.0088
16 | CCn1nc(C(=O)O)c(=O)c2cc3c(cc21)OCO3 [Cinoxacin] | 0.0622 ± 0.0033
17 | CCCCOC(=O)c1ccc(N)cc1 [Butamben] | 0.277 ± 0.0069
18 | C#C[C@]1(O)CC[C@H]2[C@@H]3CCC4=CCCC[C@@H]4[C@H]3CC[C@@]21C [Lynestrenol] | 0.266 ± 0.015
19 | CCc1c2c(nc3ccc(OC(=O)N4CCC(N5CCCCC5)CC4)cc13)-c1cc3c(c(=O)n1C2)COC(=O)[C@]3(O)CC [Irinotecan hydrochloride trihydrate] | 0.2556 ± 0.0019
20 | CN(C)CCn1nnnc1SCC1=C(C(=O)O)N2C(=O)[C@@H](NC(=O)Cc3csc(N)n3)[C@H]2SC1 [Cefotiam hydrochloride] | 0.0413 ± 0.00046

Row | SMILES | growth
21 | O=S(=O)(O)c1cc(O)ccc1O [Ethamsylate] | 0.258 ± 0.0087
22 | NNC(=O)c1ccncc1 [Isoniazid] | 0.275 ± 0.0043
23 | O=C(O)/C=C/c1ccc(Cn2ccnc2)cc1 [Ozagrel hydrochloride] | 0.263 ± 0.0041
24 | NCCC[C@H](N)CC(=O)N[C@H]1CNC(=O)[C@H]([C@H]2C[C@H](O)NC(N)=N2)NC(=O)/C(=C/NC(N)=O)NC(=O)[C@H](CO)NC(=O)[C@H](CO)NC1=O [Viomycin sulfate] | 0.1314 ± 0.0004
25 | CC1CS(=O)(=O)CCN1/N=C/c1ccc([N+](=O)[O-])o1 (stereo not given) [Nifurtimox] | 0.04127 ± 0.00031
26 | CC(C)C(=O)Nc1ccc([N+](=O)[O-])c(C(F)(F)F)c1 [Flutamide] | 0.161 ± 0.0036
27 | Nc1ccc(S(=O)(=O)Nc2cnc3ccccc3n2)cc1 [Sulfaquinoxaline sodium salt] | 0.171 ± 0.004
28 | Cc1cnc(NC(=O)C2=C(O)c3ccccc3S(=O)(=O)N2C)s1 [Meloxicam] | 0.238 ± 0.012
29 | CCCc1ncc(C[n+]2ccccc2C)c(N)n1 [Amprolium hydrochloride] | 0.2572 ± 0.0021
30 | COc1cc(C(=O)OCCCN2CCCN(CCCOC(=O)c3cc(OC)c(OC)c(OC)c3)CC2)cc(OC)c1OC [Dilazep dihydrochloride] | 0.291 ± 0.0076
31 | CC(C)(O/N=C(\C(=O)N[C@@H]1C(=O)N2C(C(=O)[O-])=C(C[n+]3ccccc3)CS[C@H]12)c1csc(N)n1)C(=O)O [Ceftazidime pentahydrate] | 0.0396 ± 0.0004
32 | O=C(c1ccc(OCCN2CCCCC2)cc1)c1c(-c2ccc(O)cc2)sc2cc(O)ccc12 [Raloxifene hydrochloride] | 0.0428 ± 0.0024
33 | CS(=O)(=O)c1ccc([C@@H](O)[C@@H](CO)NC(=O)C(Cl)Cl)cc1 [Thiamphenicol] | 0.0394 ± 0.00036
34 | CN(C)CC/C=C1\c2ccccc2CSc2ccccc21 [Dosulepin hydrochloride] | 0.309 ± 0.019
35 | CCOc1nc2cccc(C(=O)O)c2n1Cc1ccc(-c2ccccc2-c2nnn[nH]2)cc1 [Candesartan] | 0.285 ± 0.0054
36 | CCc1cc(C(N)=S)ccn1 [Ethionamide] | 0.262 ± 0.005
37 | CN(C)CCCC1(c2ccc(F)cc2)OCc2cc(C#N)ccc21 (stereo not given) [Citalopram Hydrobromide] | 0.25 ± 0.0072
38 | Cn1c(=O)c2c(ncn2C)n(C)c1=O [Caffeine] | 0.277 ± 0.0046
39 | COc1ccc(C(=O)NCc2ccc(OCCN(C)C)cc2)cc1OC [Itopride] | 0.268 ± 0.011
40 | Cn1cnc([N+](=O)[O-])c1Sc1ncnc2[nH]cnc12 [Azathioprine] | 0.0744 ± 0.0045
